PubChem BioAssay (NCI)
This is part of a sample that, as a whole, favours compounds with a hit. Of some 83,000 tested, about 20% had one in any assay.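 A percent growth of 40 corresponds to 60% growth inhibition; 0 means no net growth; -100 means all cells died. Active threshold: below 10.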 Values without a mark were called inactive. Activity calls are given as the source filed them.

Assays:
Assay in all cases: NCI-60 one-dose screen, 48 h (100 = growth as untreated, 0 = no growth, -100 = all killed)
Settings in all cases: 10 µM unless noted
SR leukemia = tested on: SR leukemia
RPMI-8226 leukemia = tested on: RPMI-8226 leukemia
OVCAR-8 ovarian = tested on: OVCAR-8 ovarian
OVCAR-5 ovarian = tested on: OVCAR-5 ovarian
OVCAR-4 ovarian = tested on: OVCAR-4 ovarian
SK-OV-3 ovarian = tested on: SK-OV-3 ovarian
IGROV1 ovarian = tested on: IGROV1 ovarian
OVCAR-3 ovarian = tested on: OVCAR-3 ovarian
NCI/ADR-RES ovarian = tested on: NCI/ADR-RES ovarian
HS 578T breast = tested on: HS 578T breast

Structure (SMILES) | growth (SR leukemia) | growth (RPMI-8226 leukemia) | growth (OVCAR-8 ovarian) [%] | growth (OVCAR-5 ovarian) [%] | growth (OVCAR-4 ovarian) [%] | growth (SK-OV-3 ovarian) | growth (IGROV1 ovarian) | growth (OVCAR-3 ovarian) | growth (NCI/ADR-RES ovarian) | growth (HS 578T breast) [%]
CN(C)Cc1cc(C(C)(C)C)cc(Br)c1O | 107% | 96.9% | 106 | 107 | 102 | 97.4% | 108% | 114% | 106% | –
COCCn1cc(-c2nc(-c3c[nH]c4ncccc34)cs2)c2ccccc21 | 18.4% | 43.3% | 81 | 43.7 | 15.2 | – | 36% | 13.6% | 69.1% | 47.4
COc1ccc(Oc2ccc(/C=C/C(=O)c3cc4ccccc4oc3=O)cc2)cc1 | 80.9% | 59.6% | 93.5 | 112 | 80.7 | 92.4% | 70.1% | 107% | 85.6% | –
C(=C(\C1=NCCN1)n1ccc2ccccc21)/c1ccccc1 | 95.9% | 100% | 97 | 92.6 | 103 | – | 93.4% | 104% | – | –
Cc1ccc(S(=O)(=O)c2nc(-c3ccccc3)oc2SCC(N)=O)cc1 | 94.6% | 96.8% | 111 | 86.9 | 99.6 | – | 101% | 94.9% | 99.5% | 101
COc1cc2c(cc1-c1c(C)noc1C)ncc1nc(CN3CCOCC3)n([C@H](C)COC(F)F)c12 | 33.7% | 10.1% | 46.1 | 68.2 | 35.9 | 7.42% (active) | 36.2% | 23.1% | 40.8% | –
O=C(NCCNC(c1ccccc1)C(NCCNC(=O)c1ccccc1)c1ccccc1)c1ccccc1 (configuration not stated) | 50.2% | 90.1% | 78.9 | 83.8 | 91.3 | – | 82.4% | 116% | 76.6% | 115
Cn1c2ccccc2c2c3c(c4c5cc(Br)ccc5n(C)c4c21)C(=O)N(O)C3=O | 18.6% | 10.8% | 24.8 | 92.6 | – | 3.4% (active) | 21.5% | 6.42% (active) | 6.86% (active) | 61.9
Cc1c2ccccc2nc2cc3c(cc12)[C@H]1CC[C@]2(C)C(=O)CC[C@H]2[C@@H]1CC3 | 92.9% | 79.5% | 92.5 | 97.6 | 95.8 | – | 101% | 104% | 103% | –
COc1ccc(/C=C2\CN(C(=O)C(Cl)Cl)C/C(=C\c3ccc(OC)c(OC)c3)C2=O)cc1OC | 6.16% (active) | -5.84% (active) | 19.1 | 10.6 | – | 48.3% | -43.9% (active) | -16.6% (active) | 13.7% | 21.1
